Compound activity from PubChem.
WT yeast gro inh = growth inhibition of WT yeast, mitochondrial fusion screen. 2.1% of 190,000 active. inhibition, % at 10 µM. mitochondrial fusion phenotypic screen, WT strain; in the data active = inhibition above about 58%; tested in S. cerevisiae
ROMK primary = modulates human ROMK potassium channel activity; P48048; Tet-inducible ROMK, thallium flux fluorescence; actives lie on both sides; B-score at 10 µM; 2% of 130,000 active; AID 1918;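 active = signal ratio slope over the read window, or its plate-corrected B-score, at least 3 SD from the plate mean, either direction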;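 note: B-score of the F/F0 ratio slope over 7 to 12 s after thallium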
L major viab = reduces viability of Leishmania major promastigotes; resazurin fluorescence viability; inhibition, % at 10 µM; 9% of 200,000 active; AID 1063; in the data active = inhibition above about 50%;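 note: promastigotes grown with compound for 44 hours at 28 °C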
Calpain2 inh = calpain II (pig) inhibition | purified calpain II, fluorogenic peptide substrate, 30 min | 0.37% of 220,000 active | inhibition, % at 16 µM | AID 1236;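 active = inhibition above about 50%, limit read from the data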
KCC2 mod = KCC2 (human) Cl- transport modulation | KCC2 cells, thallium flux FluoZin-2 fluorescence | B-score of Tl+ flux slope (higher = more flux/activation; lower = inhibition) at 10 µM | 2.2% of 190,000 active | AID 1456;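 active = thallium flux slope and its plate-corrected score both differing from the plate sample mean at a set confidence after two filtering rounds, in either direction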;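 note: slope of fluorescence scaled to starting intensity during 10 to 20 s after thallium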
Target sequence (Q9H2X9 whole entry, looked up): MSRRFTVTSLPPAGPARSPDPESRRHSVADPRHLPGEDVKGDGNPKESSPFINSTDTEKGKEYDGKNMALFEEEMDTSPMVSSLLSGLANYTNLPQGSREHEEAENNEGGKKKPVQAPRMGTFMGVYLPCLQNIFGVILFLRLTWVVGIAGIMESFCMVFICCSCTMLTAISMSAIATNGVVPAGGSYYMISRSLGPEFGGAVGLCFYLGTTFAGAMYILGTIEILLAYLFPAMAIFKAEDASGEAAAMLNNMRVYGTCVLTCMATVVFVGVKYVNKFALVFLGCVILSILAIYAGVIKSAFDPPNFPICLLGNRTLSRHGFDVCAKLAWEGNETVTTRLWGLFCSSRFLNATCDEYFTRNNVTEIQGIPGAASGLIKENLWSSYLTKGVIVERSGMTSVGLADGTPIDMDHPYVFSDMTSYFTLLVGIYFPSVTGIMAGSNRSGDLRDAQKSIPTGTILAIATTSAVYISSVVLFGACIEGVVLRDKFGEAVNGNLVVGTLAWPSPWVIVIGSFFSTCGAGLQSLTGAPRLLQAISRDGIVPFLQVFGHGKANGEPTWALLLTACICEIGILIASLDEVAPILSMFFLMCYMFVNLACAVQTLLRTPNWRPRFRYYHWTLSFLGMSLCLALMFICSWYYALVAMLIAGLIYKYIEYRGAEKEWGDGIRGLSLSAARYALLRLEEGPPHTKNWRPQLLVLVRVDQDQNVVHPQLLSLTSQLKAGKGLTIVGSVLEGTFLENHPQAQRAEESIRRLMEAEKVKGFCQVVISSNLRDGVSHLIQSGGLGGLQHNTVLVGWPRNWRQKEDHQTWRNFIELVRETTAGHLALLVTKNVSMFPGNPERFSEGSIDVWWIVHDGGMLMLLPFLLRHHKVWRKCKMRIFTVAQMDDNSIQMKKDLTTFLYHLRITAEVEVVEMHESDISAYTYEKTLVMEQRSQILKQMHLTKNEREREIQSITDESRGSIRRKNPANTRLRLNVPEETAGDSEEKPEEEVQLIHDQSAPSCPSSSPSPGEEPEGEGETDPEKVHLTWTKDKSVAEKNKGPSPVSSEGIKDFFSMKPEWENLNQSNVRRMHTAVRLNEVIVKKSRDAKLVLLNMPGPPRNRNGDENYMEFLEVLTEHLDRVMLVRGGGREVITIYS
KCC2 secondary = confirmation of human KCC2 transport modulators; normalised thallium flux (F/F0 slope) at 10 µM; 15% of 3,700 active; shares compounds with KCC2 mod; AID 1713; HEK293-KCC2, thallium flux, FluoZin2 fluorescence; stronger effect = higher value;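 active = thallium flux slope above the same plate's solvent-only control mean plus 3 SD; inconclusive = the two replicate wells disagree; inactive = no significant difference from solvent-only control wells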
KCC2 bumet counter = thallium flux despite bumetanide block in KCC2 cells, secondary assay 3 | normalized thallium flux at 10 µM | shares compounds with KCC2 mod | HEK293-KCC2 + bumetanide/ouabain, thallium flux FluoZin2; stronger effect = higher value | AID 1714 | 49% of 3,700 active;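 active = thallium entry rate above the same plate's blocked-transporter control wells by more than 3 SD; inconclusive = the two repeat wells disagree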;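 note: raw slope of fluorescence over initial fluorescence between 10 and 20 s after thallium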
KCC2 secondary2 = KCC2 (human) modulation, second secondary assay; shares compounds with KCC2 mod; HEK293-KCC2, thallium flux FluoZin2 fluorescence; actives lie on both sides; F/F0 rise rate, 10–20 s post-thallium; normalized thallium flux at 10 µM; 23% of 3,700 active;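 active = thallium flux slope more than 3 SD above or below the plate's solvent-only control mean, mostly below; inconclusive = the two repeat wells disagreed; inactive = no significant shift from solvent-only controls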
HEK293 Tl flux = acts in parental HEK cells, KCC2 counter-screen; 46% of 3,700 active; HEK293 parental cells, thallium flux FluoZin2, ouabain; baseline-ratio fluorescence slope, 10–20 s after thallium; thallium flux rate (normalised fluorescence) at 10 µM; shares compounds with KCC2 mod;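 active = thallium flux rate significantly above the same plate's solvent-only control wells, beyond their mean plus 3 SD; inconclusive = the two replicate wells gave conflicting results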
KCC2 ouabain = confirmation of human KCC2 modulators with ouabain; shares compounds with KCC2 mod; HEK293-KCC2, thallium flux FluoZin2 fluorescence; bidirectional: low = inhibitor, high = activator; raw Tl+ flux slope (below DMSO = inhibition, above = activation) at 10 µM; 48% of 3,700 active;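 active = thallium flux slope beyond 3 SD from same-plate DMSO control mean in most replicates, usually higher, sometimes lower; inconclusive = repeat tests gave conflicting results; inactive = no significant difference from controls in most replicates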;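 note: slope of initial-normalized fluorescence between seconds 10 and 20 after thallium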
HEK293 Tl flux2 = parental HEK flux effect, counter-screen 2; thallium flux slope at 10 µM; 33% of 3,700 active; HEK293 parental, thallium flux FluoZin-2 fluorescence slope; AID 1718; shares compounds with KCC2 mod;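 active = thallium flux slope above the same plate's solvent-control mean plus 3 SD in both duplicate wells; inconclusive = duplicate wells that disagreed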;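 note: run without ouabain in cells lacking the KCC2 cotransporter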
A number is an active result; i = inactive; ? = inconclusive; nt = not tested or not shown. Sampled rows, rich in hits. Any-hit rate of the full collection: about 12%.

SMILES | WT yeast gro inh | ROMK primary | L major viab | Calpain2 inh | KCC2 mod | KCC2 secondary | KCC2 bumet counter | KCC2 secondary2 | HEK293 Tl flux | KCC2 ouabain | HEK293 Tl flux2
Cc1cc(OCCN2CCOCC2)nc2ccccc12 | i | i | i | i | nt | nt | nt | nt | nt | nt | nt
O=C(N=Nc1c(O)[nH]c2ccc(Br)cc12)c1cc(-c2cccs2)nc2ccccc12 | i | i | i | i | i | nt | nt | nt | nt | nt | nt
CCN(CC)S(=O)(=O)c1ccc(N2CCOCC2)c(NC(=O)C(C)(C)C)c1 | nt | nt | nt | i | i | nt | nt | nt | nt | nt | nt
Cc1c(C=O)c2ccccn2c1C(=O)c1cccc([N+](=O)[O-])c1 | i | nt | i | i | i | nt | nt | nt | nt | nt | nt
CCCOc1ccc(C(=O)NCCO)cc1 | i | i | i | i | 5.9 | i | i | i | i | i | i
FC(F)(F)c1cc(-c2ccco2)nc(NCc2cccnc2)n1 | i | i | i | i | nt | i | i | i | i | i | i
Cc1ccc(S(=O)(=O)NC2=NCN(Cc3ccccc3)CN2)cc1 | i | i | i | i | -3.34 | i | i | i | i | ? | i
O=C(NC(=S)NNC(=O)c1cccs1)c1ccco1 | i | i | i | i | 3.6 | 0.018 | 0.029 | i | 0.019 | 0.036 | 0.013
O=C(CCCCCn1c(=O)[nH]c2ccsc2c1=O)N1CCN(C2CCCCC2)CC1 | i | nt | i | i | i | nt | nt | nt | nt | nt | nt
CC(CCc1ccccc1)N(C)CC(O)c1cccc([N+](=O)[O-])c1 (configuration not stated) | nt | nt | nt | i | i | nt | nt | nt | nt | nt | nt
O=C(NCCc1cccs1)C1CC(c2ccccc2[N+](=O)[O-])=NO1 (configuration not stated) | i | i | i | i | i | nt | nt | nt | nt | nt | nt
Fc1ccccc1Cc1noc(CN2CCCC(CN3CCOCC3)C2)n1 (configuration not stated) | i | i | i | i | nt | nt | nt | nt | nt | nt | nt
O=C(CC(C(=O)N1CCc2ccccc21)n1ccnc1)NCC1CCCO1 (configuration not stated) | i | nt | i | i | i | nt | nt | nt | nt | nt | nt
CCn1nc(NC(=O)c2ccccn2)c2cc3cc(C)ccc3nc21 | i | nt | i | i | 7.3 | i | i | i | i | i | ?
N/C(Cc1ccc([N+](=O)[O-])cc1)=N\OC(=O)C(c1ccccc1)c1ccccc1 | i | nt | i | i | nt | nt | nt | nt | nt | nt | nt
COCCNC(=O)c1onc(CSc2ccncc2)c1C(=O)NCCOC | nt | nt | nt | i | i | nt | nt | nt | nt | nt | nt
Cc1cc(CC(C)C)n(-c2nc3ccccc3c(=O)n2OCC(=O)N(C)C)n1 | i | i | i | i | 10 | i | 0.026 | i | 0.024 | 0.032 | 0.017
O=C(N/N=C/c1ccc(OC(F)F)cc1OC(F)F)c1cccc(S(=O)(=O)N2CCOCC2)c1 | i | i | i | i | i | nt | nt | nt | nt | nt | nt
CC(C)c1cccc(O)c(=O)c1 | i | i | i | i | 9.1 | i | 0.016 | i | 0.013 | 0.026 | ?
CC(C)NC(=O)C1CCN(C(=O)C(C(=O)c2ccccc2)n2cc(Cl)ccc2=O)CC1 (configuration not stated) | i | nt | i | i | -4.29 | i | ? | i | 0.00963 | i | ?
O=C(COc1cccc(Br)c1)NN=C1c2ccccc2-c2ccccc21 | i | nt | i | i | i | nt | nt | nt | nt | nt | nt
COc1ccc(C(=O)NC2CCCCC2)cc1S(=O)(=O)N1CCCC1 | i | i | i | i | 7.52 | i | ? | i | i | i | i
COc1ccc(NC(=S)NC(=O)/C=C/c2ccco2)cc1 | i | i | i | i | 4.39 | i | 0.0164 | i | ? | ? | i
CCOC(=O)c1ccc(NC(=O)Nc2ncc(Cl)cc2Cl)cc1 | nt | nt | nt | i | nt | nt | nt | nt | nt | nt | nt
